Activity calls are given as the source filed them.
What was measured:
[1] = system: PRMT1 (protein arginine N-methyltransferase 1); experiment: small molecules binding arginine methyltransferase PRMT1 – biochemical, small-molecule microarray, 635 nm fluorescence, primary screen (AID 1088); settings: higher = more signal;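 also: binding of Prmt1 protein to compounds spotted on small-molecule microarray slides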
[2] = growth effects on S. cerevisiae YJM789 – YJM789 clinical isolate, OD600, 24 h, basal, primary screen (AID 1089); settings: higher = more signal, called active from +8 up or from −8 down;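 also: growth of clinical yeast isolate S. cerevisiae YJM 789 seeded 1000 cells per well; test concentration not given here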
[3] = S. pombe growth modifiers, basal conditions – strain 972, OD600, 24 h, no modulator, primary screen (AID 1090);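 also: basal condition with compound alone and no growth modifier present; test concentration not given here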; settings: S. pombe 972 growth, higher = more signal, called active from +8 up or from −8 down
[4] = budding yeast growth modifiers under rapamycin – strain BY4716, OD600, 96 h, primary screen (AID 1091); also: test concentration not given here; settings: S. cerevisiae BY4716 + rapamycin, higher = more signal, called active from +8 up or from −8 down
[5] = target: Torsin-1A-interacting protein 2 (Homo sapiens) (UniProt Q8NFQ8); experiment: small molecules binding lysate-expressed LULL1 – cell lysate, human LULL1 lysate, 635/667 nm fluorescence, primary screen (AID 1092); settings: small-molecule microarray, hLULL1 lysate binding, 635 nm fluorescence; higher = more signal;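 also: probe is lysate of COS7 cells overexpressing human LULL1; score merges per-feature 667 nm fluorescence with signal-to-noise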
[6] = optical density change of DRC41 E. coli – strain DRC41, OD650, 24 h, E. coli filamentation project, primary screen (AID 1093);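 also: MC1000 strain lacking acrAB efflux and sulA so SOS filamentation is blocked; test concentration not given here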; settings: E. coli DRC41 growth, higher = more signal, called active from +8 up or from −8 down
[7] = probe aLefty2 binding to arrayed compounds – biochemical, biotinylated probe, 635/667 nm fluorescence, primary screen (AID 1094); settings: small-molecule microarray, higher = more signal;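 also: score merges spot fluorescence near 667 nm with spot signal-to-noise ratio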
[8] = system: Noggin (protein binding on small-molecule microarray); experiment: small molecules binding Noggin protein – biochemical, 635/667 nm fluorescence, primary screen (AID 1095); settings: 635 nm fluorescence, higher = more signal;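 also: score merges 667 nm feature fluorescence with signal to noise over triplicate slides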
[9] = target: Neurogenic locus notch homolog protein 3 (Homo sapiens) (UniProt Q9UM47); experiment: small molecules binding NOTCH3 protein – biochemical, 635/667 nm fluorescence, primary screen (AID 1096); settings: small-molecule microarray, 635 nm fluorescence, higher = more signal
[10] = probe aEGFR binding to arrayed compounds – biochemical, biotinylated probe, 635/667 nm fluorescence, primary screen (AID 1097); settings: small-molecule microarray, higher = more signal;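 also: probe is a biotinylated anti-EGFR antibody binding compounds printed on slides; score combines fluorescence near 667 nm and signal to noise of each spot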
[11] = system: Plasmodium falciparum Sir2 (PF13_0152, Sir2A); experiment: Plasmodium falciparum Sir2A binding compounds – biochemical, small-molecule microarray, 635 nm fluorescence, primary screen (AID 1098); settings: fluorescence 635 nm, higher = more signal;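 also: score merges spot fluorescence intensity with its signal-to-noise ratio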
[12] = probe aDKK1 binding to arrayed compounds – biochemical, biotinylated probe, 635/667 nm fluorescence, primary screen (AID 1099); settings: small-molecule microarray, higher = more signal;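 also: score merges 667nm spot fluorescence with signal to noise across triplicate slides; reference of the scale not given here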
[13] = probe aCHRDL2 binding to arrayed compounds – biochemical, biotinylated probe, 635/667 nm fluorescence, primary screen (AID 1100); settings: small-molecule microarray, higher = more signal
[14] = change in splice reporter luminescence, either direction, cell-based, HEK293, spliceosome inhibition project, primary screen (AID 1101); settings: HEK293 splicing luciferase reporter, 24 h, higher = more signal, called active from +8 up or from −8 down;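 also: HEK293 cells carrying a splicing-competent luciferase reporter gene; test concentration not given here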
[15] = target: Fibroblast growth factor 10 (Homo sapiens) (UniProt O15520); experiment: compounds binding fibroblast growth factor 10 – biochemical, small-molecule microarray, 635 nm fluorescence, primary screen (AID 1102); settings: FGF10 binding, fluorescence 635 nm, higher = more signal
[16] = system: glycogen synthase kinase-3 (GSK3A per assay name; protocol says GSK3B); experiment: compounds binding glycogen synthase kinase-3 – biochemical, small-molecule microarray, 635 nm fluorescence, GSK3A, primary screen (AID 1103); settings: fluorescence 635 nm, higher = more signal; also: the record names both GSK3A and GSK3B
[17] = target: Epidermal growth factor receptor (Homo sapiens) (UniProt P00533); experiment: compounds binding epidermal growth factor receptor – biochemical, small-molecule microarray, 635 nm fluorescence, primary screen (AID 1104); settings: EGFR binding, higher = more signal;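 also: score merges 667 nm emission intensity with spot signal to noise over triplicate slides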
[18] = target: Follistatin-related protein 3 (Homo sapiens) (UniProt O95633); experiment: compounds binding follistatin-related protein 3 – biochemical, small-molecule microarray, 635 nm fluorescence, primary screen (AID 1105); settings: FSTL3 binding, higher = more signal;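 also: score merges emission near 667 nm and signal to noise per printed spot across three slides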
[19] = target: Dickkopf-related protein 1 (Homo sapiens) (UniProt O94907); experiment: small molecules binding DKK1 protein – biochemical, small-molecule microarray, 635 nm fluorescence scan, primary screen (AID 1106); settings: higher = more signal;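 also: score merges emission near 667 nm with signal to noise over three replicate slides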
[20] = system: Inhibin beta A chain (activin A); experiment: small molecules binding activin A – biochemical, small-molecule microarray, 635 nm fluorescence scan, primary screen (AID 1107); settings: INHBA, higher = more signal;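 also: mouse activin A protein probed at 4.33 µg/mL on printed slides; score merges bound-protein fluorescence near 667 nm with spot signal-to-noise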

Sequence of Fibroblast growth factor 10 (Homo sapiens) (O15520 whole entry, looked up): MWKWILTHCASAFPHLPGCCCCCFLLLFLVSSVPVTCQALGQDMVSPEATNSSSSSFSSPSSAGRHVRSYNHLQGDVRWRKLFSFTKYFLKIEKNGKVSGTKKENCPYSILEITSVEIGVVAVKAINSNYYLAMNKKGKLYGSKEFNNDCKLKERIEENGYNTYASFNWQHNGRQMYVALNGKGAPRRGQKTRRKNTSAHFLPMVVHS
Sequence of Epidermal growth factor receptor (Homo sapiens) (P00533 whole entry, looked up): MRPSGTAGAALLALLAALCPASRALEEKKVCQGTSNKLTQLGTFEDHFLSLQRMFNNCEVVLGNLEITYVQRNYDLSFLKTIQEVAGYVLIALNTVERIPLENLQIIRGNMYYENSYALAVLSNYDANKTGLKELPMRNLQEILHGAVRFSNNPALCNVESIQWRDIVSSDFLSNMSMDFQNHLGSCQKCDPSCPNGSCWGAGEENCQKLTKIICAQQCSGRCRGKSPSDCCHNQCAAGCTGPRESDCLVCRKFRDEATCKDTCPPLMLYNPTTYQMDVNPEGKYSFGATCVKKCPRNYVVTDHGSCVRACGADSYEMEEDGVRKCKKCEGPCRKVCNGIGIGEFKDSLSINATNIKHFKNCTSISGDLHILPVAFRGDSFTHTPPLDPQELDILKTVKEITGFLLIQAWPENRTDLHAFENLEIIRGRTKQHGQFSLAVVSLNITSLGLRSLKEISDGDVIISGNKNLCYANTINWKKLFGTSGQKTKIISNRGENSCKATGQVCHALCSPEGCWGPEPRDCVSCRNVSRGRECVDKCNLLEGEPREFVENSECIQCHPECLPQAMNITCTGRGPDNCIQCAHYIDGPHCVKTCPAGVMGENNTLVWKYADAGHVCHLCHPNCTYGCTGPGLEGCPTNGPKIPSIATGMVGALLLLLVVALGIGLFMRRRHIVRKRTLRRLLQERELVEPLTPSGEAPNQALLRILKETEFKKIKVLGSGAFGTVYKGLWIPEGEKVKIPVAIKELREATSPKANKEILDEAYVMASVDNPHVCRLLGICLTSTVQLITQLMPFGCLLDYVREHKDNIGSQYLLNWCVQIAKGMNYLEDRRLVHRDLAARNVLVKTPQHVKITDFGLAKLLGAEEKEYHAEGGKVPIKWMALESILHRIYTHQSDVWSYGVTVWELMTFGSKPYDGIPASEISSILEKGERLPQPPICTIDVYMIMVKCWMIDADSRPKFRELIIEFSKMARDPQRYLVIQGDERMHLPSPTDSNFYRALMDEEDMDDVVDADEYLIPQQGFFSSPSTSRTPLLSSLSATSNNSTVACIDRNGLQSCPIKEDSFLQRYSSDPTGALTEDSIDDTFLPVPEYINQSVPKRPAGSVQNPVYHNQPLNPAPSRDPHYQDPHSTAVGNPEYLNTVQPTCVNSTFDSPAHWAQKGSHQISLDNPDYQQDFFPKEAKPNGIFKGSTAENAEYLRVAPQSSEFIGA
Sequence of Neurogenic locus notch homolog protein 3 (Homo sapiens) (Q9UM47 whole entry, looked up): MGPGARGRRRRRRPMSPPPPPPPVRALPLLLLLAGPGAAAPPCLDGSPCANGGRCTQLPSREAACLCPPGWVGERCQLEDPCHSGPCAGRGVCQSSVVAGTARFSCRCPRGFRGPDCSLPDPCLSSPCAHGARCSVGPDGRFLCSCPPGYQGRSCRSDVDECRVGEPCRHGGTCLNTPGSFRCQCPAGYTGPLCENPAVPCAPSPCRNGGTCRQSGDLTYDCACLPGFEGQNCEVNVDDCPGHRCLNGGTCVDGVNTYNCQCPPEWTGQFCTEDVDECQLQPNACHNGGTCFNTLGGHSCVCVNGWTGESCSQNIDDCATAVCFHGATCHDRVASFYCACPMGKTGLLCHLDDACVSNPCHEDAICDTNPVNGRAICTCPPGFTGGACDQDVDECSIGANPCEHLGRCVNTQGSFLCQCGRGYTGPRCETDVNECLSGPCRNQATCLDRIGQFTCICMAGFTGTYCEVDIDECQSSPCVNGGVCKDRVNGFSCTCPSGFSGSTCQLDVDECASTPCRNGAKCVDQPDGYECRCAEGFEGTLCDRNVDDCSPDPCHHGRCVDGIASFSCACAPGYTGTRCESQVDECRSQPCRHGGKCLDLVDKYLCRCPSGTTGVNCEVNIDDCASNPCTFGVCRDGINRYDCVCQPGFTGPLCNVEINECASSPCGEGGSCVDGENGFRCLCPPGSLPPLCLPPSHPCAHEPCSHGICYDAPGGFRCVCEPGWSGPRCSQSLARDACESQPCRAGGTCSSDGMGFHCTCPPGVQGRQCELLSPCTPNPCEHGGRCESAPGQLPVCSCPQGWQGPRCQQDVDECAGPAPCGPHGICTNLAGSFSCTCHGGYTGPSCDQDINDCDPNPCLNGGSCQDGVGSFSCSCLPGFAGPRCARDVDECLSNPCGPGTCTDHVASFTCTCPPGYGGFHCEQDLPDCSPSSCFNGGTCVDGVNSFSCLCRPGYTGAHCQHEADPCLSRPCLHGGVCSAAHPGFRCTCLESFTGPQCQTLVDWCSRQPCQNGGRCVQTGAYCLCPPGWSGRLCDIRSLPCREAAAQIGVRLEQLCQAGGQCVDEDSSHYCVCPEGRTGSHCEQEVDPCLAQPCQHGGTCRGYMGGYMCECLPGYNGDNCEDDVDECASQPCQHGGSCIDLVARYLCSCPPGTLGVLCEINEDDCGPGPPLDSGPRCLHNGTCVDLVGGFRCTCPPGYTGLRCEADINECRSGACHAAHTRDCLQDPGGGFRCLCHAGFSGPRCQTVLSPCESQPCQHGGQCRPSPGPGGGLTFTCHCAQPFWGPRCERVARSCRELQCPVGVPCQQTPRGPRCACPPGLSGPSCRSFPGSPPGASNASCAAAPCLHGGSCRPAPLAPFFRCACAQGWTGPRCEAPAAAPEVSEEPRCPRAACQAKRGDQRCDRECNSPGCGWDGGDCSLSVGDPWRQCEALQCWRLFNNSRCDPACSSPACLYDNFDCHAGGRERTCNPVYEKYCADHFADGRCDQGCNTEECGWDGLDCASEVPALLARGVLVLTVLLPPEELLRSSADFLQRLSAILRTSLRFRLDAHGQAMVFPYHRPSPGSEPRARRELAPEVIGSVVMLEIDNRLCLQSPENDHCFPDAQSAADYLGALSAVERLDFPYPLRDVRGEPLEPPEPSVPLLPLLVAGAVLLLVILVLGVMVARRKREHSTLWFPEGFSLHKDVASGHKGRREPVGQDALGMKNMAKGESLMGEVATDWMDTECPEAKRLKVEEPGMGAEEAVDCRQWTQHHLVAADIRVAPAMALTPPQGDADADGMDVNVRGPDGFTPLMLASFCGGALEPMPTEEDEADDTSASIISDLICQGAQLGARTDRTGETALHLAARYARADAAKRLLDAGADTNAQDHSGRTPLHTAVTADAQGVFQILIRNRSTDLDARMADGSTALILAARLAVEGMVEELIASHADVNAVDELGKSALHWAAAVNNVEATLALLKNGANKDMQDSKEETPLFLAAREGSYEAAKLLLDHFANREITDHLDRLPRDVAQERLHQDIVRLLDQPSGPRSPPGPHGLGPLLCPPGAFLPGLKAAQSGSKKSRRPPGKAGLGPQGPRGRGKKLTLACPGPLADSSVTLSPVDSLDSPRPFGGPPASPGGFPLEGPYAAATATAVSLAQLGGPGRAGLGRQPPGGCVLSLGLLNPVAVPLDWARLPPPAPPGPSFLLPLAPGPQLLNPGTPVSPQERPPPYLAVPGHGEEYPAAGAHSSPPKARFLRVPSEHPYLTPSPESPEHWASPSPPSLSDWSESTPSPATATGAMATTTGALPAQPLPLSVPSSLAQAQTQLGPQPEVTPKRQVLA
Sequence of Follistatin-related protein 3 (Homo sapiens) (O95633 whole entry, looked up): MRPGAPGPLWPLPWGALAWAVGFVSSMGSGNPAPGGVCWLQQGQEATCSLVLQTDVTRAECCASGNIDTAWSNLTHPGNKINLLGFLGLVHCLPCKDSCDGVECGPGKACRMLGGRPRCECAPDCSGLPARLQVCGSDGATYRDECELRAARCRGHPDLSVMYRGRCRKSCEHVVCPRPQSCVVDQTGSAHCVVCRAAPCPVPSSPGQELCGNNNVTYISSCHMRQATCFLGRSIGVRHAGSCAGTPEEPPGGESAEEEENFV
Sequence of Torsin-1A-interacting protein 2 (Homo sapiens) (Q8NFQ8 whole entry, looked up): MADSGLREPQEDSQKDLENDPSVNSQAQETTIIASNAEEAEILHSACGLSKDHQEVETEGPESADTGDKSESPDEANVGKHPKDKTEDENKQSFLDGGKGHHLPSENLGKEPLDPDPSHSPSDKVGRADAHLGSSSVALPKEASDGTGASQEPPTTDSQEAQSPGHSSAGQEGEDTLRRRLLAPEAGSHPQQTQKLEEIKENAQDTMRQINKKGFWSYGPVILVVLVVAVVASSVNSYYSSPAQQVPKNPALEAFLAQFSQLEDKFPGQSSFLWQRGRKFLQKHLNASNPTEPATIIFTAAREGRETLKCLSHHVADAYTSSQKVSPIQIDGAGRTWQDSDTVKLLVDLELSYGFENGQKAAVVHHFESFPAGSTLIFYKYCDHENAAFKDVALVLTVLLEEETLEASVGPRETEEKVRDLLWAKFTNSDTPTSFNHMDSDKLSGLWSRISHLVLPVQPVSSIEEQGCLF
Sequence of Dickkopf-related protein 1 (Homo sapiens) (O94907 whole entry, looked up): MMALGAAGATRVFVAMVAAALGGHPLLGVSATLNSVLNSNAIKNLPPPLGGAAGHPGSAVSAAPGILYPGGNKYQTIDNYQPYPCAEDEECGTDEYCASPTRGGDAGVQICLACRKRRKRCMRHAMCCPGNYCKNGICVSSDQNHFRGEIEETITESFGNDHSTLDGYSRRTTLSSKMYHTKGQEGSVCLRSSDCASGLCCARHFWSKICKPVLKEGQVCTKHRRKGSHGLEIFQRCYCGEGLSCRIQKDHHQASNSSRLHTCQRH

Compound | composite z-score [1] | z-score [2] | z-score [3] | z-score [4] | composite z-score [5] | z-score [6] | composite z-score [7] | composite z-score [8] | composite z-score [9] | composite z-score [10] | composite z-score [11] | composite z-score [12] | composite z-score [13] | z-score [14] | composite z-score [15] | composite z-score [16] | composite z-score [17] | composite z-score [18] | composite z-score [19] | composite z-score [20]
C#CCN(C/C=C/c1ccccc1)[C@H](CO[Si](C)(C)C(C)(C)C)c1ccccc1 | 0.21 | 0.253 (inactive) | -0.121 (inactive) | 0.0066 (inactive) | 0.433 | -0.347 (inactive) | -0.264 | -0.0154 | -0.091 | -0.21 | 0.209 | -0.454 | -0.541 | -0.736 (inactive) | 0.108 | -0.871 | -0.468 | -0.261 | -0.156 | -0.0543
CC(C)C[C@H]1NC(=O)[C@@]23C(=O)N[C@@H](Cc4ccccc4)C2[C@H](C)[C@@]2(C)O[C@H]2C3/C=C/C/C=C\CNC(=O)[C@@H]2CCCN2C1=O (stereo not given in full) | 1.52 | -0.397 (inactive) | -1.08 (inactive) | -0.579 (inactive) | 1.58 | -1.14 (inactive) | -0.147 | 0.588 | 0.696 | -0.008 | 0.903 | -0.244 | -0.575 | 0.091 (inactive) | 0.815 | 0.47 | 0.139 | 0.572 | 0.668 | 0.918
Cc1ccccc1C(O)C1C=CC2C(=O)N(c3ccccc3)C(=O)C2N1Nc1ccccc1F (stereo not given) | 1.16 | 0.0769 (inactive) | 0.592 (inactive) | 0.764 (inactive) | 3.41 | -0.927 (inactive) | 0.496 | -0.471 | 1.12 | 0.0122 | 1.31 | 0.938 | 1.23 | 0.476 (inactive) | 0.77 | 0.45 | 0.153 | 0.836 | -0.6 | 1.04
N#Cc1ccc(C(O)C2C=CC3C(=O)N(c4ccccc4)C(=O)C3N2Nc2ccc([N+](=O)[O-])cc2)cc1 (stereo not given) | 1.51 | -0.107 (inactive) | 0.602 (inactive) | 2.45 (inactive) | 3.13 | -0.684 (inactive) | 0.0913 | -0.463 | 1.09 | 0.0522 | 1.37 | 0.904 | 1.16 | 0.448 (inactive) | 0.395 | 1.09 | -0.175 | 0.516 | -0.274 | 0.958
CCOC(=O)C1=CC[C@@H](c2ccc(F)cc2)N(S(=O)(=O)c2ccc(C)cc2)[C@H]1c1ccc([N+](=O)[O-])cc1 | 0.518 | 0.342 (inactive) | 1.32 (inactive) | 6.03 (inactive) | 2.5 | 0.543 (inactive) | 0.0322 | -0.234 | 0.73 | -0.0409 | 0.681 | 0.0684 | 0.373 | -0.689 (inactive) | 0.914 | 0.988 | -0.24 | 0.485 | -0.453 | 0.537
CCCCN1CC=CC23O[C@@H]4C=CCOC(=O)[C@@H]4[C@H]2C(=O)N(CCO)[C@@H]3C1=O (stereo not given in full) | -0.757 | -0.312 (inactive) | -0.706 (inactive) | -0.179 (inactive) | 0.62 | -0.454 (inactive) | 0.221 | -1.45 | -0.823 | -0.327 | 1.58 | 0.125 | 0.537 | 0.499 (inactive) | -1.25 | -0.641 | -1.54 | -1.24 | -1.58 | -0.112
C[N+](C)(C)CCCC[C@@H]1NC(=O)[C@H]2C[C@@H](C(=O)NCCCCCNC(=O)CS)[C@@H](c3ccc(O)cc3)N2C1=O | 0.808 | -4.72 (inactive) | -0.839 (inactive) | -0.554 (inactive) | 1.91 | 1.42 (inactive) | -0.134 | 0.212 | 0.58 | -0.0583 | 1.43 | -0.0443 | 0.161 | -0.744 (inactive) | 0.499 | 0.57 | 0.0872 | -0.0399 | 0.312 | 0.425
COc1ccccc1CN1C(=O)c2ccccc2[C@](Cc2ccccc2I)(C(=O)NCCCN(C)C)[C@@H]1c1ccc(CO)cc1 | 1.4 | 0.404 (inactive) | -20.1 (active) | -2.96 (inactive) | 3.04 | -5.17 (inactive) | -0.305 | 0.134 | 0.591 | -0.355 | 1.2 | -0.556 | -0.376 | -1.79 (inactive) | -0.0448 | 1.22 | 0.221 | 0.158 | 0.0393 | 0.545
CC(C)(C)N1CC=CC23O[C@@H]4/C=C\CCCOC(=O)C4[C@H]2C(=O)N(CCCCCCO)[C@@H]3C1=O (stereo not given in full) | -0.0574 | -3.01 (inactive) | -0.927 (inactive) | -0.624 (inactive) | 1.24 | 1.42 (inactive) | -0.302 | -1.19 | -0.052 | 0.252 | 0.873 | -0.204 | 0.63 | -0.725 (inactive) | -0.374 | -0.749 | -0.741 | 0.0927 | -0.857 | 0.705
CN(C)CCCC[C@@H]1NC(=O)[C@H]2C[C@@H](C(=O)O)[C@@H](c3cccc(OCCO)c3)N2C1=O | 1.4 | -0.733 (inactive) | -1.36 (inactive) | 0.102 (inactive) | 2.1 | 0.579 (inactive) | 0.495 | 1.19 | 0.87 | 0.169 | 1.67 | 0.696 | 0.555 | -0.348 (inactive) | 0.702 | 1.14 | 0.258 | 0.666 | 0.969 | 0.658

From PubChem BioAssay
